What is called AC50 is the concentration giving half of the maximal activity seen.

The structures appear in SMILES notation. Several values for one entry are separate records, joined by “and”; a condition that tells them apart may be missing. Equal entries are not always repeated. A structure can be active in one record and inactive in another. Activity calls are given as the source filed them. The calls were made as follows: active = hit-call score of the fitted dose curve at least 0.9, where 1 is the maximum; inactive = score below 0.9.

Drawing on PubChem BioAssay (EPA / NIEHS), this text covers outcome and AC50 for six molecules.

The target in test [1] is Retinoic acid receptor alpha (Homo sapiens) (UniProt P10276). In words: ATG_DR5_RAR_CIS: Attagene CIS-FACTORIAL HepG2 Assay for human Retinoic Acid Receptor Alpha (RARE), DR5 submotif (AID 2282934). The following applies: HepG2 Attagene cis-factorial RARE DR5 reporter, mRNA; actives raise or lower the signal. The method in brief:
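Endpoint fitted in both directions relative to DMSO as negative control. It reflects DR5 cis-element reporter mRNA induction in transiently transfected HepG2 cells, measured 24 h after dosing through RT-PCR and fluorescent capillary electrophoresis.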

Test [2] in a line: ATG_PPRE_CIS: Attagene CIS-FACTORIAL HepG2 Assay for human Peroxisome Proliferator-activated Response Element (PPRE) (AID 2282958). The conditions noted are these: HepG2 PPRE cis-element reporter, Attagene transcription factor profiling; actives raise or lower the signal. In a few lines: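 After human HepG2 hepatoma cells were transiently transfected with cis-promoter reporter constructs, they were exposed to test chemicals for 24 hours. Reporter RNA was then reverse-transcribed, PCR-amplified, FAM-labeled, HpaI-digested and quantified by capillary electrophoresis.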

The nature of test [3]: BSK_3C_TissueFactor: BioMAP Diversity Plus: 3C Assay for Tissue Factor Biomarker Activity (AID 2282997). The conditions noted are these: BioMAP 3C HUVEC, tissue factor biomarker readout; actives raise or lower the signal. In a few lines: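 Values derive from bidirectional curve fitting against DMSO of Tissue Factor ELISA signals, taken 24 h after dosing primary human umbilical vein endothelial cells.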

Test [4] in a line: BSK_3C_uPAR: BioMAP Diversity Plus: 3C Assay for Urokinase-type plasminogen activator receptor (uPAR) Biomarker Activity (AID 2282998). The conditions noted are these: BioMAP 3C HUVEC, uPAR biomarker ELISA; actives raise or lower the signal. The method in brief: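 ELISA readout of uPAR on human vascular endothelium (umbilical vein primary cells), taken 24 h after chemical dosing. Increases and decreases are both fitted relative to DMSO vehicle.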
A general note: In an ELISA, binding on a coated surface is turned into a signal by an enzyme label.

The nature of test [5]: BSK_3C_VCAM1: BioMAP Diversity Plus: 3C Assay for Vascular cell adhesion molecule 1 (VCAM1) Biomarker Activity (AID 2282999). The following applies: BioMAP 3C HUVEC, VCAM1 ELISA, cytokine-stimulated; actives raise or lower the signal. In a few lines: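 Human umbilical vein endothelial cells were dosed with compound for 24 h, after which cell-surface VCAM-1 was quantified by ELISA. Bidirectional curve fitting used DMSO as negative control and activity baseline.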

Test [6] is described as follows: BSK_3C_Proliferation: Cell Proliferation Assessment in the BioMAP Diversity Plus: 3C Assay (AID 2283006).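 Also: potency may reflect either rise or fall in cell number versus DMSO.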 The conditions noted are these: primary human endothelial cells (HUVEC). The method in brief:
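Human umbilical vein endothelial cells were grown sub-confluent and exposed to chemical for 48 h, then fixed with 10% TCA and stained with 0.1% sulforhodamine B; absorbance at 560 nm gave relative cell number, fitted bidirectionally against DMSO baseline.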

Read-out in test [7]: E-selectin (Homo sapiens) (UniProt P16581)
The test is described as follows: BSK_3C_Eselectin: BioMAP Diversity Plus: 3C Assay for Eselectin Biomarker Activity (AID 2283015). The following applies: primary human endothelial cells (HUVEC); actives raise or lower the signal. The method in brief:
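Human vascular endothelium from umbilical vein is exposed to test chemicals for 24 h. E-selectin levels are read by ELISA and compared with DMSO controls.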

Read-out in test [8]: Interleukin-1 alpha (IL1a), IL1A (gene 3552)
The test is described as follows: BSK_BE3C_IL1a: BioMAP Diversity Plus: BE3C Assay for Interleukin-1 alpha (IL1a) Biomarker Activity (AID 2283016). The conditions noted are these: primary human bronchial epithelial cells; actives raise or lower the signal. In a few lines: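 Human primary bronchial epithelial cells (BE3C system) were dosed with compound and IL-1a measured by ELISA 24 h later. Activity was fitted bidirectionally against DMSO baseline; cytotoxicity was tracked in parallel cultures by SRB total-protein staining.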

Read-out in test [9]: Plasminogen activator inhibitor-1 (PAI1), SERPINE1 (gene 5054)
The test is described as follows: BSK_BE3C_PAI1: BioMAP Diversity Plus: BE3C Assay for Plasminogen activator inhibitor-1 (PAI1) Biomarker Activity (AID 2283037). The conditions noted are these: primary human bronchial epithelial cells; actives raise or lower the signal. In a few lines: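 Human primary bronchial epithelial cells were exposed to chemical for 24 h, then PAI-1 was quantified by ELISA. Activity was fitted bidirectionally relative to the DMSO negative control baseline.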

Read-out in test [10]: Tissue plasminogen activator (tPA), PLAT (gene 5327)
In words: BSK_BE3C_tPA: BioMAP Diversity Plus: BE3C Assay for Tissue plasminogen activator (tPA) Biomarker Activity (AID 2283041).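 As to outcome: tPA level quantified by ELISA one day after compound addition.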 The following applies: primary human bronchial epithelial cells; actives raise or lower the signal. In a few lines:
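Human primary bronchial epithelial cells were dosed with chemical and tPA biomarker levels measured by ELISA 24 hours later. Activity was fitted bidirectionally against DMSO as negative control and baseline.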

Read-out in test [11]: serum amyloid A (SAA), SAA1 (gene 6288)
In words: BSK_CASM3C_SAA: BioMAP Diversity Plus: CASM3C Assay for serum amyloid A (SAA) Biomarker Activity (AID 2283049).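 Also: SAA protein level quantified by ELISA.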 The following applies: primary human coronary artery smooth muscle cells; actives raise or lower the signal.

Read-out in test [12]: Thrombomodulin, THBD (gene 7056)
The test is described as follows: BSK_CASM3C_Thrombomodulin: BioMAP Diversity Plus: CASM3C Assay for Thrombomodulin Biomarker Activity (AID 2283051).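 Also: thrombomodulin protein level measured by ELISA 24 h after dosing.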 The conditions noted are these: primary human coronary artery smooth muscle cells; actives raise or lower the signal.

Read-out in test [13]: Macrophage colony-stimulating factor (MCSF), CSF1 (gene 1435)
The test is described as follows: BSK_hDFCGF_MCSF: BioMAP Diversity Plus: hDFCGF Assay for Macrophage colony-stimulating factor (MCSF) Biomarker Activity (AID 2283060). The following applies: primary human foreskin fibroblasts; actives raise or lower the signal. The method in brief: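 M-CSF levels, determined by ELISA, are taken at 24 h after dosing human skin fibroblasts. Responses in either direction are fitted with DMSO serving as the baseline.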

Read-out in test [14]: Interleukin-1 alpha (IL1a), IL1A (gene 3552)
In words: BSK_KF3CT_IL1a: BioMAP Diversity Plus: KF3CT Assay for Interleukin-1 alpha (IL1a) Biomarker Activity (AID 2283070). The following applies: primary human keratinocytes with fibroblasts; actives raise or lower the signal. In a few lines:
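Human keratinocyte plus foreskin fibroblast primary co-culture, sampled 24 h after chemical dosing. IL-1a measured by ELISA; responses fitted bidirectionally against DMSO baseline (negative control), so gain or loss of signal both count.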

Read-out in test [15]: C-C motif chemokine 2 (Homo sapiens) (UniProt P13500)
In words: BSK_KF3CT_MCP1: BioMAP Diversity Plus: KF3CT Assay for Monocyte Chemoattractant Protein 1 (MCP1/CCL2) Biomarker Activity (AID 2283073). The following applies: primary human keratinocytes with fibroblasts; actives raise or lower the signal. The method in brief:
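Keratinocytes and foreskin fibroblasts were co-cultured, dosed with chemical, and sampled 24 h later. MCP-1 was quantified by ELISA, and the endpoint was analyzed with bidirectional fitting using DMSO as negative control.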

Read-out in test [16]: Matrix Metallopeptidase 9 (MMP9), MMP9 (gene 4318)
In words: BSK_KF3CT_MMP9: BioMAP Diversity Plus: KF3CT Assay for Matrix Metallopeptidase 9 (MMP9) Biomarker Activity (AID 2283074).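 As to AC50: MMP9 protein level quantified by ELISA in the co-culture.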 The conditions noted are these: primary human keratinocytes with fibroblasts; actives raise or lower the signal. The method in brief: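 Keratinocyte plus foreskin fibroblast human primary skin co-culture was dosed with chemical and MMP-9 was quantified by ELISA 24 h later. Bidirectional curve fitting used DMSO as negative control and activity baseline.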

Read-out in test [17]: Interleukin-1 alpha (IL1a), IL1A (gene 3552)
In words: BSK_LPS_IL1a: BioMAP Diversity Plus: LPS Assay for Interleukin-1 alpha (IL1a) Biomarker Activity (AID 2283080). The conditions noted are these: primary human HUVEC with PBMC; actives raise or lower the signal. The method in brief:
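Measured: IL-1 alpha via ELISA at 24 h in LPS-activated human umbilical vein endothelium–PBMC co-culture. Baseline: DMSO, bidirectional fitting.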

The nature of test [18]: BSK_LPS_PGE2: BioMAP Diversity Plus: LPS Assay for Prostaglandin E2 (PGE2) Biomarker Activity (AID 2283082). The following applies: primary human HUVEC with PBMC; actives raise or lower the signal. The method in brief:
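HUVEC plus PBMC co-culture stimulated with LPS; secreted PGE2 quantified by ELISA 24 h after chemical dosing. Activity fitted bidirectionally against DMSO as negative control and baseline; parallel SRB total-protein staining served as cytotoxicity check.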

Read-out in test [19]: Tumor necrosis factor (Homo sapiens) (UniProt P01375)
In words: BSK_LPS_TNFa: BioMAP Diversity Plus: LPS Assay for Tumour Necrosis Factor alpha (TNFa) Biomarker Activity (AID 2283085).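 As to AC50: TNFa protein level quantified by ELISA in the co-culture.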 The following applies: primary human HUVEC with PBMC; actives raise or lower the signal. The method in brief:
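Human umbilical vein endothelial cells co-cultured with PBMC were exposed to test chemical and TNFa measured by ELISA 24 h after dosing. Bidirectional curve fitting was done relative to DMSO as negative control and baseline.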

A short description of test [20]: BSK_SAg_PBMCCytotoxicity: PBMC Cytotoxicity Assessment in the BioMAP Diversity Plus: SAg Assay (AID 2283093).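 Also: PBMC viability measured as Alamar Blue reduction fluorescence at 546/580 nm; fitted both ways against DMSO so a hit may be loss or gain of signal.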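 As to AC50: PBMC superantigen activated with SEB plus TSST-1 one hour after compound addition.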 The following applies: primary human HUVEC with PBMC. The method in brief:
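Human umbilical vein endothelial cells co-cultured with PBMC; PBMC (75,000/well) pre-treated with compound 1 h, then activated with SEB and TSST-1 (20 ng/mL final each) for 90 h. Alamar Blue added 6 h, fluorescence 546/580 nm; bidirectional fit versus DMSO.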

Tumor necrosis factor (Homo sapiens), sequence (P01375 whole entry, looked up): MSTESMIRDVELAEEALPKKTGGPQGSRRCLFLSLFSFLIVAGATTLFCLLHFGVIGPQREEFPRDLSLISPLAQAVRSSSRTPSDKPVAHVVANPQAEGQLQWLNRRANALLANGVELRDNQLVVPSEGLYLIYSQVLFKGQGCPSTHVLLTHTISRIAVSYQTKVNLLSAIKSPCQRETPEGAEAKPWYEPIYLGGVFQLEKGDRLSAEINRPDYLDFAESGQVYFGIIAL
E-selectin (Homo sapiens), sequence (P16581 whole entry, looked up): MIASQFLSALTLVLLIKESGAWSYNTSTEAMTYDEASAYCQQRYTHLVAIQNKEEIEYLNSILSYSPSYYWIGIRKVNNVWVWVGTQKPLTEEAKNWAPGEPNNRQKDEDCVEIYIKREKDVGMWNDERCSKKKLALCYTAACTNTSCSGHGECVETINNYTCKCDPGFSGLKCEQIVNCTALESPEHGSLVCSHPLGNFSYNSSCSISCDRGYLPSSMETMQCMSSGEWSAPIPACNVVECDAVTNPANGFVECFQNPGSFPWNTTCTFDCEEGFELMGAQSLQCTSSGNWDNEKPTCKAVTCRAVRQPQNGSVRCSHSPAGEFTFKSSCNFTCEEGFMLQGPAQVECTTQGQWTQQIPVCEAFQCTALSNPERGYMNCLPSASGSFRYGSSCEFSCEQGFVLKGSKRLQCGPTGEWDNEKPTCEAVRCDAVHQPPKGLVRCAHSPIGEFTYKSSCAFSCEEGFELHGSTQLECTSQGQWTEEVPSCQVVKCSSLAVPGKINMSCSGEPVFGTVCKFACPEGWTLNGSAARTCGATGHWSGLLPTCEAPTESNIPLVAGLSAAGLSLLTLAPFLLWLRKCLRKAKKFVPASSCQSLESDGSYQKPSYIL
Retinoic acid receptor alpha (Homo sapiens), sequence (P10276 whole entry, looked up): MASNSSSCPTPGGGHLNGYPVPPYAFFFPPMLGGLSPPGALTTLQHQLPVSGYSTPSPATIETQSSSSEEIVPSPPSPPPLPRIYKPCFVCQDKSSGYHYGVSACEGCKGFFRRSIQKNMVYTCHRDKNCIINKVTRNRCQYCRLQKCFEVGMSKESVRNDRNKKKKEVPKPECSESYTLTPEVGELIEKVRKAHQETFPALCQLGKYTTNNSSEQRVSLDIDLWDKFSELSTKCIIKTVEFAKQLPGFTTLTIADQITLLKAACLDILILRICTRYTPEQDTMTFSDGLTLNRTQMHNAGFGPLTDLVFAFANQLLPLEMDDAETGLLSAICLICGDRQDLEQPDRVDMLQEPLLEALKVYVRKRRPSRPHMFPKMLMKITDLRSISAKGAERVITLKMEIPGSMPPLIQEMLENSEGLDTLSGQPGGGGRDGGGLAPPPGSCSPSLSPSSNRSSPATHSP

As for `CC=Cc1ccc2c(c1)OCO2`, in test [1], the result was inactive.

For the molecule `C#CC1(O)CCCCC1`, the result in [1] was inactive.

On to `O=C(O)CCCc1ccc(N(CCCl)CCCl)cc1`, for which the outcome in test [2], in test [9], in [10], in [11], in test [12] and in test [13] was inactive. The outcome in test [14], in [15], in test [16], in test [18], in [19] and in test [20] was inactive. Also, the AC50 in test [3] is 20 µM (active) and 12.3 µM (active); in test [4], 20 µM (active) and 16.3 µM (active); in [5], 31.8 µM (active) and 28.7 µM (active); in test [6] it was 12.1 µM (active) and 6.56 µM (active); in test [7], 20 µM (active); in [8], 20 µM (active). Moreover, the AC50 in test [9] is 3.97 µM (active); in test [10] it was 10.7 µM (active); in test [11], 20 µM (active); in [12], 5.06 µM (active); in test [13], 16.6 µM (active); in [14] it was 12.3 µM (active). Further, the AC50 is 30 µM (active) in [15]; 20 µM (active) in test [16]; 34.8 µM (active) and 20 µM (active) in test [17]; 26.5 µM (active) in [19]; 20 µM (active) in [20].

For `O=C1C(Cl)=C(Cl)C(=O)C(Cl)=C1Cl`, the call in test [1], in test [2], in test [10], in test [12] and in test [18] was inactive. Further, the AC50 in [3] was 7 µM (active); in [4] it was 9.52 µM (active); in test [5], 11.9 µM (active); in [6], 5.26 µM (active); in [7], 10.3 µM (active); in test [8] it was 30.5 µM (active). Moreover, the concentration at half-maximal activity (AC50) in [9] was 20 µM (active); in [11], 20 µM (active); in [13] it was 20 µM (active); in [14], 20.1 µM (active); in test [15], 10.1 µM (active); in [16], 13.5 µM (active). The AC50 in [17] is 14 µM (active); in [19], 30.9 µM (active); in test [20] it was 15.1 µM (active).

Take `CN1C(=O)CCS(=O)(=O)C1c1ccc(Cl)cc1` (stereo unspecified): in test [1], the molecule was classed as inactive.

On to `CC(C)(C)C(O)C(Oc1ccc(-c2ccccc2)cc1)n1cncn1` (stereo unspecified), for which the molecule was classed as inactive in test [2], in test [3], in [5], in [8], in [10] and in [12]. In addition, the outcome in [13], in test [15], in test [17], in test [18], in [19] and in [20] was inactive. Besides, the AC50 is 32.2 µM (active) in test [4]; 31 µM (active) in [6]; 29.9 µM (active) in [7]; 5.39 µM (active) in test [9]; 20 µM (active) in test [11]; 33 µM (active) in test [14]. Moreover, the AC50 in [16] is 28 µM (active).
